Test results from PubChem BioAssay.
Inconclusive results are not listed. Activity calls are given as the source filed them. Unless noted, cut-off not given; nearly all actives show AC50 up to about 30 µM. Peptide text beside a SMILES is read from it.

Assay: viability loss in pontine glioma line – cell-based, JHH-DIPG-1, MIPE4.0, CellTiter-Glo, qHTS, dose response (AID 1347062; cut-off not given, nearly all actives have AC50 up to about 27 µM;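 on AC50: cells exposed to compound for two days before readout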)
Conditions: JHH-DIPG-1 viability, CellTiter-Glo ATP luminescence

| Structure (SMILES) | outcome | AC50 |
| --- | --- | --- |
| O=C(O)c1cn(-c2ccc(F)cc2)c2cc(N3CCNCC3)c(F)cc2c1=O | inactive | – |
| CN1C(C(=O)Nc2ccccn2)=C(O)c2sccc2S1(=O)=O | inactive | – |
| NCC1CCC(C(=O)O)CC1 (stereo not given) | inactive | – |
| NC(CO)C(=O)NNCc1ccc(O)c(O)c1O (stereo not given) | inactive | – |
| Nc1nc(=S)c2[nH]cnc2[nH]1 | – | 0.833 µM (active) |
| O=c1c(-c2ccc(O)cc2)coc2cc(O)cc(O)c12 | inactive | – |
| CC1(C)NC(=O)N(c2ccc([N+](=O)[O-])c(C(F)(F)F)c2)C1=O | inactive | – |
| C1CCC(C(CC2CCCCN2)C2CCCCC2)CC1 (stereo not given) | – | 9.35 µM (active) |
| N[C@@H](Cc1ccc(O)c(O)c1)C(=O)O | inactive | – |
| Cc1oncc1C(=O)Nc1ccc(C(F)(F)F)cc1 | inactive | – |
| NS(=O)(=O)c1cc2c(cc1Cl)NC(C(Cl)Cl)NS2(=O)=O (stereo not given) | inactive | – |
| COC(=O)[C@H](Cc1ccccc1)NC(=O)[C@@H](N)CC(=O)O (H-Asp-Phe-OMe) | inactive | – |
| CC1=CC(=O)c2ccccc2C1=O | – | 8.33 µM (active) |
| CCOC(=O)C1=C[C@]2(CC)CCCN3CCc4c(n1c1ccccc41)[C@@H]32 | – | 11.8 µM (active) |

Assay: viability loss in pontine glioma line – cell-based, SU-DIPG-IV, MIPE4.0, CellTiter-Glo, qHTS, dose response (AID 1347063);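 further: compound exposure lasted 48 hours before the viability readout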
Conditions: CellTiter-Glo ATP luminescence

| Structure (SMILES) | AC50 | outcome |
| --- | --- | --- |
| O=C(Nc1ccc([N+](=O)[O-])cc1Cl)c1cc(Cl)ccc1O | 1.66 µM (active) | – |
| CNC[C@H](O)c1cccc(O)c1 | – | inactive |
| O=NN(CCCl)C(=O)NCCCl | – | inactive |
| COc1ccnc(CS(=O)c2nc3ccc(OC(F)F)cc3[nH]2)c1OC (stereo not given) | – | inactive |
| O=C(NC(Cc1cc(=O)[nH]c2ccccc12)C(=O)O)c1ccc(Cl)cc1 (stereo not given) | – | inactive |
| NC(=O)NO | 1.87 µM (active) | – |
| OC[C@H]1O[C@@H](O[C@@H]2[C@@H](CO)O[C@](O)(CO)[C@H]2O)[C@H](O)[C@@H](O)[C@H]1O | – | inactive |
| NNc1nncc2ccccc12 | – | inactive |
| CC(=O)Oc1ccccc1C(=O)O | – | inactive |
| CN(C)c1ccc(C(=C2C=CC(=[N+](C)C)C=C2)c2ccc(N(C)C)cc2)cc1 | 0.148 µM (active) | – |
| Cn1cnc2c1c(=O)[nH]c(=O)n2C | 10.5 µM (active) | – |
| COc1ccc(CCN(C)CCCC(C#N)(c2ccc(OC)c(OC)c2)C(C)C)cc1OC (stereo not given) | – | inactive |
| O=C(O)c1cn(-c2ccc(F)cc2)c2cc(N3CCNCC3)c(F)cc2c1=O | – | inactive |
| CN1C(C(=O)Nc2ccccn2)=C(O)c2sccc2S1(=O)=O | – | inactive |
| NCC1CCC(C(=O)O)CC1 (stereo not given) | – | inactive |
| NC(CO)C(=O)NNCc1ccc(O)c(O)c1O (stereo not given) | – | inactive |
| Nc1nc(=S)c2[nH]cnc2[nH]1 | 7.43 µM (active) | – |
| O=c1c(-c2ccc(O)cc2)coc2cc(O)cc(O)c12 | – | inactive |
| CC1(C)NC(=O)N(c2ccc([N+](=O)[O-])c(C(F)(F)F)c2)C1=O | – | inactive |
| C1CCC(C(CC2CCCCN2)C2CCCCC2)CC1 (stereo not given) | 20.9 µM (active) | – |
| N[C@@H](Cc1ccc(O)c(O)c1)C(=O)O | – | inactive |
| NS(=O)(=O)c1cc2c(cc1Cl)NC(C(Cl)Cl)NS2(=O)=O (stereo not given) | – | inactive |
| Cc1cc(C2CCCCC2)n(O)c(=O)c1 | 3.32 µM (active) | – |
| COC(=O)[C@H](Cc1ccccc1)NC(=O)[C@@H](N)CC(=O)O (H-Asp-Phe-OMe) | – | inactive |
| CC1=CC(=O)c2ccccc2C1=O | 26.4 µM (active) | – |
| CCOC(=O)C1=C[C@]2(CC)CCCN3CCc4c(n1c1ccccc41)[C@@H]32 | 16.6 µM (active) | – |
